Assay results from PubChem BioAssay (NCATS).
Calls of active or inactive are those of the source. Calls follow the shape of the dose curve; as a rule, active = well fitted activation curve with a large enough effect; inconclusive = small, poorly fitted or top-dose-only effect; inactive = flat fitted curve, though single readings scatter.

experiment: Cellular Toxicity (caspase-3) SK-N-SH (AID 661); details: SK-N-SH caspase-3 activation, qHTS, DMSO as zero, staurosporine as full; series mostly up to 91.7 µM; caspase-3 activation: at the top concentration;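 also: 0% = DMSO basal and 100% = 10 µM staurosporine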
Text: NIH Chemical Genomics Center [NCGC]
NIH Molecular Libraries Screening Centers Network [MLSCN]
National Institutes of Environmental Health Sciences [NIEHS]
National Toxicology Program [NTP]
We have developed a 1536-well cell-based assay for quantitative high throughput screening (qHTS) against a number of cell lines to determine in vitro caspase 3/7 activity of small molecules. This particular assay uses the SK-N-SH cell line which is derived from human neuroblastoma.
NCGC Assay Protocol Summary:
The Caspase-Glo 3/7 assay (Promega) is a homogeneous method to measure caspase-3 and caspase-7 activities in cultured cells. The quantitation of caspase 3/7 activity is based on the cleavage of a peptide-aminoluciferin substrate. After caspase cleaves the substrate the free aminoluciferin is liberated and serves as the substrate of luciferase, which generates the light. The luminescent signal is proportional to amount of caspase 3/7 activity present.
Using the Caspase-Glo 3/7 assay, the amount of caspase 3/7 activity was measured in the SK-N-SH cell line with complete culture medium following compound treatment for 16 hours. The assay was performed in opaque white 1536-well plates. In the screen, tamoxifen and staurosporine were used as positive controls. Library compounds were measured for their ability to cause the activation of caspase 3/7 in the cell line, as reflected by an increase in luminescence signal, in a concentration-dependent manner. Data were normalized to the controls for basal activity (DMSO only) and 100% stimulation (10 uM staurosporine). AC50 values were determined from concentration-response data modeled with the standard Hill equation.
qHTS protocol for caspase 3/7 assay in SK-N-SH cells
[Step] [Parameter] [Value] [Description]
1. Reagent; 5 uL; 1500 SK-N-SH cells/well
2. Time; 5 hr; 37 °C incubation
4. Controls; 23 nL; Tamoxifen 0.23 uM to 100 uM & staurosporine 1.4 pM to 100 uM
5. Time; 16 hr; 37 °C incubation
6. Reagent; 5 uL; Caspase-Glo 3/7 reagent
7. Time; 1 hr; Room Temperature
8. Detection; Luminescence; Viewlux plate reader
Keywords: caspase 3/7, apoptosis, SK-N-SH cell line, luminescence, NTPHTS, NTPHTS_NCGC, NIEHS, EPA, DSSTox, MLSMR, MLSCN, NIH Roadmap, qHTS, NCGC

SMILES | caspase-3 activation
CCOc1ccc(NC(C)=O)cc1 | -1.68% (inactive)
C/C=C/c1ccc(O)c(OC)c1 | 1.47% (inactive)
O=C(O)c1ccc(S(=O)(=O)N(Cl)Cl)cc1 | 0.994% (inactive)
COc1ccc(C(=O)c2ccccc2)c(O)c1 | -0.651% (inactive)
Oc1c(Cl)cc(Cl)c(Cl)c1Cc1c(O)c(Cl)cc(Cl)c1Cl | 5.64% (inactive)
CCCCC(CC)COC(=O)c1ccc(N(C)C)cc1 (stereo not given) | 0.988% (inactive)
CCOc1ccccc1C(N)=O | 1.29% (inactive)
NC(=O)c1ccccc1O | -0.946% (inactive)
Oc1ccc(Cl)cc1Cc1cc(Cl)ccc1O | 2.98% (inactive)
CCCN(CCC)S(=O)(=O)c1ccc(C(=O)O)cc1 | 0.804% (inactive)
C=C[C@H]1CN2CC[C@H]1C[C@@H]2[C@@H](O)c1ccnc2ccc(OC)cc12 | 0.494% (inactive)
OC[C@H]1O[C@@H]2O[C@H]3[C@H](O)[C@@H](O)[C@@H](O[C@H]4[C@H](O)[C@@H](O)[C@@H](O[C@H]5[C@H](O)[C@@H](O)[C@@H](O[C@H]6[C@H](O)[C@@H](O)[C@@H](O[C@H]7[C@H](O)[C@@H](O)[C@@H](O[C@H]8[C@H](O)[C@@H](O)[C@@H](O[C@H]1[C@H](O)[C@H]2O)O[C@@H]8CO)O[C@@H]7CO)O[C@@H]6CO)O[C@@H]5CO)O[C@@H]4CO)O[C@@H]3CO | 0.878% (inactive)
COc1cc([C@H]2Oc3cc([C@H]4Oc5cc(O)cc(O)c5C(=O)[C@@H]4O)ccc3O[C@@H]2CO)ccc1O | -2.55% (inactive)
COc1ccc(C(Cl)=C(c2ccc(OC)cc2)c2ccc(OC)cc2)cc1 | 1.16% (inactive)
NCCNc1cccc2ccccc12 | 6.93% (inactive)
